Test results published in PubChem BioAssay AID1159580 (chemical genetic matrix, 2015).
In all, about 5,500 compounds went through this assay and about 2,000 (36%) were called active. Inconclusive results (about 18%) are left out. No stated cut-off is given here; in the data, active means normalized growth mostly below about 0.91 (no sharp cut-off); inconclusive means no clear call, values can overlap the other calls; inactive means mostly above about 0.92. Some of the results follow.

Experiment: chemical genetic growth profiling, strain panel (AID 1159580);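 further: tested at 20 µM; growth read once vehicle control cultures reached saturation at 30 °C; 1 = growth at the plate median or of vehicle wells; lower values mean less growth of the strain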
Settings: growth OD

Measured: normalized growth

CC(=O)O[C@H]1C[C@@]2(C)[C@H](c3ccoc3)OC(=O)[C@H]3O[C@]32[C@@]2(C)C1[C@]1(C)C(C[C@H]2OC(C)=O)C(C)(C)[C@H](OC(C)=O)C[C@@H]1OC(C)=O (some centres undefined)
inactive: S. cerevisiae deletion strains, locus YJL168C, strain set2, active compounds read low 0.99 | S. cerevisiae deletion strains, locus YJL187C, strain SWE1 (second series), active compounds read low 0.976 | S. cerevisiae deletion strains, locus YJR043C, strain POL32, active compounds read low 0.974 | S. cerevisiae deletion strains, locus YKL009W, strain mrt4, active compounds read low 0.912 | S. cerevisiae deletion strains, locus YKL068W, active compounds read low 0.978 | S. cerevisiae deletion strains, locus YKL085W, strain MDH1 (second series), active compounds read low 0.973 | S. cerevisiae deletion strains, locus YKL085W, strain MDH1, active compounds read low 0.973 | S. cerevisiae deletion strains, locus YKL160W, strain elf1, active compounds read low 1.05 | S. cerevisiae deletion strains, locus YKR001C, strain vps1, active compounds read low 0.982 | S. cerevisiae deletion strains, locus YKR026C, strain gcn3, active compounds read low 0.978 | S. cerevisiae deletion strains, locus YKR091W, strain srl3, active compounds read low 0.995 | S. cerevisiae deletion strains, locus YLL001W, strain dnm1, active compounds read low 0.977 | S. cerevisiae deletion strains, locus YLL026W, active compounds read low 0.974 | S. cerevisiae deletion strains, locus YLL041C, strain sdh2, active compounds read low 0.998 | S. cerevisiae deletion strains, locus YLR027C, strain aat2, active compounds read low 0.965 | S. cerevisiae deletion strains, locus YLR039C, strain RIC1, active compounds read low 0.959 | S. cerevisiae deletion strains, locus YLR058C, strain SHM2, active compounds read low 0.978 | S. cerevisiae deletion strains, locus YLR102C, strain apc9, active compounds read low 0.979 | S. cerevisiae deletion strains, locus YLR221C, strain rsa3, active compounds read low 0.987 | S. cerevisiae deletion strains, locus YLR258W, strain gsy2, active compounds read low 1.02 | S. cerevisiae deletion strains, locus YLR262C, strain YPT6 (second series), active compounds read low 1.03 | S. cerevisiae deletion strains, locus YLR268W, strain sec22, active compounds read low 0.975 | S. cerevisiae deletion strains, locus YLR320W, strain mms22, active compounds read low 0.999 | S. cerevisiae deletion strains, locus YLR342W, strain FKS1, active compounds read low 0.995 | S. cerevisiae deletion strains, locus YLR357W, strain rsc2, active compounds read low 1.01 | S. cerevisiae deletion strains, locus YLR370C, strain arc18, active compounds read low 0.961 | S. cerevisiae deletion strains, locus YLR371W, strain rom2, active compounds read low 0.982 | S. cerevisiae deletion strains, locus YLR384C, strain iki3, active compounds read low 1.01 | S. cerevisiae deletion strains, locus YLR418C, strain cdc73, active compounds read low 1.01 | S. cerevisiae deletion strains, locus YML016C, strain PPZ1, active compounds read low 0.984 | S. cerevisiae deletion strains, locus YML032C, strain rad52, active compounds read low 0.977 | S. cerevisiae deletion strains, locus YML120C, strain ndi1, active compounds read low 1.02 | S. cerevisiae deletion strains, locus YML124C, strain tub3, active compounds read low 0.993 | S. cerevisiae deletion strains, locus YMR058W, strain fet3, active compounds read low 0.988 | S. cerevisiae deletion strains, locus YMR078C, strain ctf18, active compounds read low 0.955 | S. cerevisiae deletion strains, locus YMR125W, strain sto1, active compounds read low 1.02 | S. cerevisiae deletion strains, locus YMR129W, active compounds read low 0.985 | S. cerevisiae deletion strains, locus YMR205C, strain PFK2, active compounds read low 1.01 | S. cerevisiae deletion strains, locus YMR223W, strain ubp8, active compounds read low 0.991 | S. cerevisiae deletion strains, locus YMR231W, strain pep5, active compounds read low 0.979 | S. cerevisiae deletion strains, locus YMR263W, strain SAP30, active compounds read low 0.969 | S. cerevisiae deletion strains, locus YMR307W, strain GAS1, active compounds read low 1.05 | S. cerevisiae deletion strains, locus YNL067W, strain RPL9B, active compounds read low 0.996 | S. cerevisiae deletion strains, locus YNL071W, strain lat1, active compounds read low 0.999 | S. cerevisiae deletion strains, locus YNL128W, strain TEP1, active compounds read low 0.971 | S. cerevisiae deletion strains, locus YNL153C, strain GIM3, active compounds read low 0.985 | S. cerevisiae deletion strains, locus YNL209W, strain ssb2, active compounds read low 0.992 | S. cerevisiae deletion strains, locus YNL233W, strain BNI4, active compounds read low 1 | S. cerevisiae deletion strains, locus YNL248C, strain rpa49, active compounds read low 0.984 | S. cerevisiae deletion strains, locus YNL250W, strain rad50, active compounds read low 0.97 | S. cerevisiae deletion strains, locus YNL271C, strain bni1, active compounds read low 0.979 | S. cerevisiae deletion strains, locus YNL298W, strain CLA4, active compounds read low 0.968 | S. cerevisiae deletion strains, locus YNL307C, strain MCK1, active compounds read low 0.991 | S. cerevisiae deletion strains, locus YNL322C, strain KRE1 (second series), active compounds read low 0.985 | S. cerevisiae deletion strains, locus YNR049C, strain mso1, active compounds read low 0.985 | S. cerevisiae deletion strains, locus YNR052C, strain pop2, active compounds read low 0.98 | S. cerevisiae deletion strains, locus YOL006C, strain TOP1, active compounds read low 0.959 | S. cerevisiae deletion strains, locus YOL012C, strain htz1 1.13 | S. cerevisiae deletion strains, locus YOL147C, strain pex11, active compounds read low 0.987 | S. cerevisiae deletion strains, locus YOR001W, strain rrp6, active compounds read low 0.919 | S. cerevisiae deletion strains, locus YOR061W, strain CKA2, active compounds read low 0.966 | S. cerevisiae deletion strains, locus YOR069W, strain VPS5, active compounds read low 0.992 | S. cerevisiae deletion strains, locus YOR070C, strain gyp1, active compounds read low 1 | S. cerevisiae deletion strains, locus YOR080W, strain dia2, active compounds read low 0.963 | S. cerevisiae deletion strains, locus YOR083W, strain WHI5, active compounds read low 1.04 | S. cerevisiae deletion strains, locus YOR106W, strain vam3, active compounds read low 1.03 | S. cerevisiae deletion strains, locus YOR136W, strain idh2, active compounds read low 0.974 | S. cerevisiae deletion strains, locus YOR144C, strain elg1, active compounds read low 0.989 | S. cerevisiae deletion strains, locus YOR184W, strain ser1, active compounds read low 0.966 | S. cerevisiae deletion strains, locus YOR265W, strain rbl2, active compounds read low 0.951 | S. cerevisiae deletion strains, locus YOR270C, strain vph1, active compounds read low 0.879 | S. cerevisiae deletion strains, locus YOR290C, strain snf2, active compounds read low 1.05 | S. cerevisiae deletion strains, locus YOR316C, strain cot1, active compounds read low 0.982 | S. cerevisiae deletion strains, locus YPL051W, strain arl3, active compounds read low 0.995 | S. cerevisiae deletion strains, locus YPL055C, strain LGE1, active compounds read low 0.964 | S. cerevisiae deletion strains, locus YPL078C, strain atp4, active compounds read low 1.05 | S. cerevisiae deletion strains, locus YPL106C, strain sse1, active compounds read low 1.03 | S. cerevisiae deletion strains, locus YPL240C, strain hsp82, active compounds read low 0.986 | S. cerevisiae deletion strains, locus YPR119W, strain clb2, active compounds read low 0.983 | S. cerevisiae deletion strains, locus YPR141C, strain kar3, active compounds read low 0.984 | S. cerevisiae deletion strains, locus YPR163C, strain tif3, active compounds read low 0.989 | S. cerevisiae deletion strains, locus YPR167C, strain met16, active compounds read low 0.984 | S. cerevisiae deletion strains, strain wtn01, active compounds read low 0.94 | S. cerevisiae strains, strain wild type, active compounds read low 0.993
